# Results reported in the supplement of paper PMC13380429.
# Key:
# [1] = system: Vero E6 infected with SARS-CoV-2; test: morphology score (similarity to uninfected cells); higher = more like uninfected cells; details: 24 h
# [2] = system: Vero E6 infected with SARS-CoV-2; test: SARS-CoV-2 infection rate relative to infected DMSO; higher = more infection, active = 60 or less; details: 24 h
SMILES,morphology score [1],SARS-CoV-2 infection rate [2]
CO/N=C(\C(=O)N[C@@H]1C(=O)N2C(C(=O)O)=CCS[C@H]12)c1csc(N)n1 [ceftizoxim] (10 µM),-0.0509,102% (inactive)
O=C(O)[C@H](Cc1ccc(Nc2nccc3ccncc23)cc1)NC1=C(Br)C(=O)C12CCCCC2 (10 µM),0.0401,98% (inactive)
CC1(C)CC(=O)c2c(C(F)(F)F)nn(-c3ccc(C(N)=O)c(N[C@H]4CC[C@H](O)CC4)c3)c2C1 (10 µM),0.196,102% (inactive)
OC(c1cc(C(F)(F)F)nc2c(C(F)(F)F)cccc12)C1CCCCN1 (centres undefined) [mefloquine] (0.833333 µM),-0.113,112% (inactive)
Cc1c(C(=O)NN2CCOCC2)nn(-c2ccc(Cl)cc2Cl)c1-c1ccc(I)cc1 (10 µM),0.11,87.5% (inactive)
N#CCC1(n2cc(-c3ncnc4[nH]ccc34)cn2)CN(C2CCN(C(=O)c3ccnc(C(F)(F)F)c3F)CC2)C1 [itacitinib] (10 µM),0.22,97.5% (inactive)
O=C(O)C1=CCCN(CCOC(c2ccc(C(F)(F)F)cc2)c2ccc(C(F)(F)F)cc2)C1 (10 µM),0.0171,103% (inactive)
Cc1cc(Cn2nnc3c(-c4ccco4)nc(N)nc32)ccc1N [vipadenant] (10 µM),0.0562,110% (inactive)
CCCCNc1ccc(C(=O)OCCN(C)C)cc1 [tetracaine] (10 µM),-0.144,116% (inactive)
CN1C(C(=O)Nc2ccccn2)=C(O)c2ccccc2S1(=O)=O [piroxicam] (10 µM),0.184,98.5% (inactive)
NCc1ccccc1CC(=O)N[C@@H]1C(=O)N2C(C(=O)O)=C(CSc3nnnn3CC(=O)O)CS[C@H]12 [ceforanide] (10 µM),0.13,100% (inactive)
CC#CCC(C)[C@H](O)/C=C/[C@@H]1[C@H]2C/C(=C/CCCC(=O)O)C[C@H]2C[C@H]1O (some centres undefined) [iloprost] (10 µM),0.0115,108% (inactive)
CCCCCCCCCCCCCCCC[N+](C)(C)C [cetrimonium] (0.833333 µM),-0.199,114% (inactive)
CCOC(=O)c1c(CSc2ccccc2)n(C)c2cc(Br)c(O)c(CN(C)C)c12 [arbidol] (10 µM),0.126,87.5% (inactive)
CC1Oc2cc(cnc2N)-c2c(nn(C)c2C#N)CN(C)C(=O)c2ccc(F)cc21 (centres undefined) (10 µM),0.32,99.5% (inactive)
C[C@@H]1CC[C@H]2C(C)(C)[C@H]3C[C@@]12CC[C@@]3(C)O [cedrol] (10 µM),0.0579,95.5% (inactive)
CC(C)[C@H](O)C(=O)N[C@@H](C)C(=O)N[C@@H]1C(=O)N(C)CCc2ccccc21 [semagacestat] (10 µM),0.0376,120% (inactive)
CN(C)N(C)C(=O)[C@@]1(Cc2ccccc2)CCCN(C(=O)[C@@H](Cc2c[nH]c3ccccc23)NC(=O)C(C)(C)N)C1 [anamorelin] (10 µM),0.0474,98.5% (inactive)
N#CCC(=O)NN [cyacetacide] (10 µM),0.167,102% (inactive)
O=c1[nH]cnc2c([C@@H]3N[C@H](CO)[C@@H](O)[C@H]3O)c[nH]c12 [forodesine] (10 µM),0.155,103% (inactive)
CCOc1ccc(NC(=S)N2CCC(C(O)(c3ccccc3)c3ccccc3)CC2)cc1 (10 µM),0.267,86.5% (inactive)
O=C(NCc1ccc(OC(F)(F)F)cc1)C1c2ccccc2C(=O)N1C1CCOCC1 (centres undefined) (10 µM),-0.0695,105% (inactive)
C=C1/C(=C\C=C2/CCC[C@]3(C)[C@@H]([C@H](C)/C=C/[C@H](C)C(C)C)CC[C@@H]23)C[C@@H](O)C[C@@H]1O [doxercalciferol] (10 µM),-0.0772,106% (inactive)
C[C@@H]1C[C@H]2[C@@H]3C[C@H](F)C4=CC(=O)C=C[C@]4(C)[C@@]3(F)[C@@H](O)C[C@]2(C)[C@@]1(O)C(=O)CO [flumethasone] (10 µM),-0.0494,110% (inactive)
COc1ccccc1N1CCN(CCCCNC(=O)c2ccc(-c3ccc(C(C)=O)cc3)cc2)CC1 (10 µM),-0.218,113% (inactive)
N[C@@H](CS)C(=O)O [L-cysteine] (10 µM),0.0349,94% (inactive)
CCN(CC)CCOC(=O)C(c1ccccc1)C1CCCCC1 (centres undefined) [drofenine] (10 µM),0.275,99.5% (inactive)
